Reference: PubChem BioAssay
Activity calls are given as the source filed them. No rule for the calls is given here.

The compounds below were run on Aerobactin synthetase IucA (Klebsiella pneumoniae hvKP1) (assay: Biochemical IucA enzyme inhibition primary screen of the Spectrum library (AID 1346200;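 also: 100% = wells without compound and 0% = wells lacking enzyme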)). Settings: malachite green pyrophosphate, A620, at 8 µM, hits give low values.
For `CC1(C)C[C@@H](O)[C@]2(C)CC[C@]3(C)C(=CCC4[C@@]5(C)CC[C@H](O)[C@](C)(CO)C5CC[C@]43C)[C@@H]2C1` (some centres not stated), the activity remaining was 100% (inactive).
With `COc1ccc(-c2cc(=O)c3c(OC)c(OC)c(OC)c(OC)c3o2)cc1OC` the activity remaining was 122% (inactive).
In the case of `COc1cnc(NS(=O)(=O)c2ccc(N)cc2)nc1`, the activity remaining was 113% (inactive).
`C=C1C(=O)OC2CC1C(OC(C)=O)C/C(C)=C/CC/C(C)=C/CC[C@]2(C)O` (some centres not stated) was tested, and the activity remaining was 123% (inactive).
With `COc1cc2ccc(=O)oc2cc1O` the activity remaining was 110% (inactive).
`Oc1cc2c(cc1O)C1c3ccc(O)c(O)c3OCC1(O)C2` (configuration not stated) was tested, and the activity remaining was 109% (inactive).
With `O=C(O)C1(O)C[C@@H](O)C(O)[C@H](O)C1` (some centres not stated) the activity remaining was 89.8% (inactive).
`O=C(O)c1ccc2c(c1)OCO2` was tested, and the activity remaining was 101% (inactive).
With `CCOc1ccc(Cc2nccc3cc(OCC)c(OCC)cc23)cc1OCC` the activity remaining was 109% (inactive).
With `CC1(C)S[C@@H]2[C@H](NC(=O)[C@H](C(=O)O)c3cccs3)C(=O)N2[C@H]1C(=O)O` the activity remaining was 102% (inactive).
`O=c1oc2c(O)c(O)cc3c(=O)oc4c(O)c(O)cc1c4c23` was tested, and the activity remaining was 91.8% (inactive).
In the case of `CC(NCCC(c1ccccc1)c1ccccc1)c1ccccc1` (configuration not stated), the activity remaining was 104% (inactive).
With `COc1cc(O)c(C(=O)/C=C/c2ccc(OC)c(O)c2)c(OC)c1` the activity remaining was 105% (inactive).
`CCOc1ccc(C(=O)c2ccc(O)c(O)c2O)cc1` was tested, and the activity remaining was 110% (inactive).
For `CCCOc1ccc(C(=O)OCCN(CC)CC)cc1N`, the activity remaining was 109% (inactive).
With `OCC(S)CS` (configuration not stated) the activity remaining was 91.4% (inactive).
For `O=C(O[C@@H]1Cc2c(O)cc(O)cc2O[C@@H]1c1cc(O)c(=O)c2c(O)c(O)cc([C@H]3Oc4cc(O)cc(O)c4C[C@H]3OC(=O)c3cc(O)c(O)c(O)c3)c2c1)c1cc(O)c(O)c(O)c1`, the activity remaining was 108% (inactive).
